Hits are enriched below; roughly 3.1% of the tested compounds scored in any of these assays.
KKLEB tox: cytotoxicity in KKLEB CF airway cells, primary screen, cytotoxicity control for CF NF-kB inhibitor project, cell-based, uHTS, fluorescence assay plates | KKLEB CF airway cells viability, ATPlite luminescence, overnight; hits give low values; cells stimulated with P. aeruginosa culture filtrate | activity change (cytotoxicity), % at 5 µM | actives 0.36% (n = 360,000);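 active = corrected activity change at or below -50% at 5 µM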
ABHD5 PLIN5 PPI: ABHD5-PLIN5 interaction inhibitors, primary screen, cell lysate, split luciferase complementation, luminescence | Perilipin-5 (Homo sapiens) + 1-acylglycerol-3-phosphate O-acyltransferase ABHD5 (Homo … | Split G. princeps luciferase complementation, 4 h | inhibition, % at 4 µM | actives 0.78% (n = 360,000) | AID 602281, 2012;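 active = inhibition above the mean inhibition across every tested compound plus 3 SD, cut at about 22% in these data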;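 also: 0% = DMSO only wells and the 100% control is not disclosed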
Target sequence (Q00G26 whole entry, looked up): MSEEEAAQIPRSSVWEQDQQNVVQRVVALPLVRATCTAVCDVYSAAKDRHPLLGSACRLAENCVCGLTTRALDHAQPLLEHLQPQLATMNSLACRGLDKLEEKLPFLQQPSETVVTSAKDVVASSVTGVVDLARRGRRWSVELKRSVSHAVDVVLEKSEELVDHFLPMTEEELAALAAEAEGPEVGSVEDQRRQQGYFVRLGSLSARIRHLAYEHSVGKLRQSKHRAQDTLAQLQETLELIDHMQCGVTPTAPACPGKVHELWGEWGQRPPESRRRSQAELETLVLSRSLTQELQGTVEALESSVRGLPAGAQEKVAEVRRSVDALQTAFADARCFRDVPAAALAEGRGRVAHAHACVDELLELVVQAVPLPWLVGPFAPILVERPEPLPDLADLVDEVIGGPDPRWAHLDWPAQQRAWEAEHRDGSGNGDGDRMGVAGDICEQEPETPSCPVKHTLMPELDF
Target sequence (Q8WTS1 whole entry, looked up): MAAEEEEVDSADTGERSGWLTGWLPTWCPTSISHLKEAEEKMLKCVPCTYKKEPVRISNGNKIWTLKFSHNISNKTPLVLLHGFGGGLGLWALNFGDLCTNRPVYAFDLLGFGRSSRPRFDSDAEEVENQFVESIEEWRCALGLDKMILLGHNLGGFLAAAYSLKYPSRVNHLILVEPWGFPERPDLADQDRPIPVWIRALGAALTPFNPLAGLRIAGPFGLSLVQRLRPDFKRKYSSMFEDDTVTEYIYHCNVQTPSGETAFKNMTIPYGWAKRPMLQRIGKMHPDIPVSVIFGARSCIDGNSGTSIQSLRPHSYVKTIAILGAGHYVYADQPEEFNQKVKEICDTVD
HIF-2a block: HIF-2a reporter inhibitors, primary screen, luminescence, 786-0 RCC cells; 786-0 RCC cells HIF-2a reporter, luciferase luminescence, overnight; inhibition, % at 18.8 µM; actives 0.72% (n = 360,000); AID 624352, 2012;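 active = inhibition of the luminescence signal of 40% or more relative to plate controls, in a single-dose primary screen at 18.75 µM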
MITF TRPM1 inh: inhibitors of MITF-dependent TRPM1 promoter reporter, primary screen, cell-based, SK-MEL-5, single point, luciferase. SK-MEL-5 TRPM1 promoter luciferase, 24 h. actives 0.83% (n = 330,000). inhibition, % at 12.5 µM;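 active = mean inhibition across replicates of 60% or more, whatever share of single replicates reaches that level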
CF NFkB block: inhibitors of PAF-induced NF-kB signaling, primary screen, cell-based, GFP fluorescence, uHTS. KKLEB NF-kB-GFP reporter, GFP fluorescence overnight. inhibition, % at 5 µM. actives 0.86% (n = 360,000). AID 588850, 2011;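 active = at least 50% inhibition at 5 µM, scaled per plate between neutral and stimulator controls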;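 also: PAF is a Pseudomonas aeruginosa culture filtrate used as stimulus; plate controls were PAF-stimulated DMSO wells for no effect and unstimulated DMSO wells for full effect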
Peg3 promoter: Peg3 promoter-driven luciferase inhibitors, primary screen, cell-based, HeLa, luciferase luminescence; HeLa PEG-Prom luciferase reporter, overnight; inhibition, % at 20 µM; actives 1.7% (n = 360,000); AID 588405, 2011;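 active = inhibition of at least 50% at 20 µM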
ABHD5 PLIN5 conf: ABHD5-PLIN5 interaction inhibitors, confirmation, biochemical, luminescence; shares compounds with ABHD5 PLIN5 PPI; inhibition, % at 4 µM; actives 67% (n = 2,200); AID 651612, 2012; in the data active = inhibition above about 23%;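 also: 0% = DMSO vehicle wells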
HNF4 counter: HNF4 dimerization inhibitors, counter-screen for ABHD5-PLIN5 interaction inhibitor project, biochemical, split-luciferase complementation, luminescence | shares compounds with ABHD5 PLIN5 PPI | inhibition, % at 4 µM | actives 77% (n = 2,200) | AID 651674, 2012;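 active = mean inhibition across replicate wells exceeding the computed hit threshold, cut at about 13% in these data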;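 also: light from luciferase halves that rejoin when HNF4 fusion proteins dimerize; 0% = DMSO only wells and the 100% control is not given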
* marks the source's active call; other numbers are inactive results; · = not tested or not shown.

SMILES | KKLEB tox | ABHD5 PLIN5 PPI | HIF-2a block | MITF TRPM1 inh | CF NFkB block | Peg3 promoter | ABHD5 PLIN5 conf | HNF4 counter
CCCCC(=O)Nc1cccc(-c2csc(-c3ccccc3)n2)c1 | 9 | 9 | -141 | -35 | -4 | -83 | · | ·
COc1ccc(S(=O)(=O)c2cnc3ccccc3n2)cc1 | 0 | 1 | 11 | 10 | 16 | 22 | · | ·
O=C(CCCn1cc([N+](=O)[O-])cn1)Nc1cccnc1 | 7 | -1 | 21 | -5 | -23 | 6 | · | ·
COc1ccc(-c2nc(N=Nc3ccc(O)cc3)n[nH]2)cc1 | 25 | 1 | -111 | -25 | -28 | -68 | · | ·
O=C(Nc1ccc2nc(-c3cccs3)[nH]c2c1)c1cccs1 | 3 | -4 | -201 | -65 | 10 | -229 | · | ·
CN(C)c1ncc(S(=O)(=O)c2ccc(Cl)cc2)c(-c2ccccc2)n1 | -8 | -6 | 11 | -2 | 13 | 23 | · | ·
O=C(Nc1ccccc1Cl)c1cc(C2CCCN(C(=O)C3CCCCC3)C2)on1 (stereo not given) | -17 | 3 | -54 | · | 13 | -23 | · | ·
COc1ccccc1Cc1c(-c2ccco2)nc2ccc(C)cn12 | -26 | 56* | -195 | · | -12 | -198 | 27* | 48*
COc1ccccc1Cc1c(-c2ccc(C#N)cc2)nc2ccc(Br)cn12 | -10 | 5 | -117 | · | -18 | -70 | · | ·
COC(=O)c1cc(=O)n(-c2ccccc2)c(=Nc2ccccc2)s1 | 3 | 38* | 30 | -6 | 21 | 33 | 57* | 39*
Cc1ccc2sc(N(CCCN(C)C)C(=O)CN3C(=O)c4ccccc4C3=O)nc2c1C | -5 | 31* | 9 | -18 | 2 | -27 | 23* | ·
COc1ccc(C(C(=O)NC(C)(C)C)n2c(=O)c(-c3ccco3)nc3ccccc32)cc1 (stereo not given) | · | 73* | 11 | · | · | · | 63* | 26*
CC1CN(Cc2c(O)ccc3c(=O)c(-c4ccccc4)coc23)CC(C)O1 (stereo not given) | -5 | 6 | 7 | 4 | -12 | 6 | · | ·
COc1ccc(/C=C2/CSC/C(=C/c3ccc(OC)c(OC)c3)C2=O)cc1OC | -92* | 55* | 92* | 99* | 93* | 100* | 81* | 68*
O=C(NC1CCCC1)C1CCN(C(=O)c2ccc(Cl)cc2Cl)CC1 | 7 | 1 | 7 | -11 | -4 | 17 | · | ·
CCOCCc1c(O)nc(SCC(=O)N2CCOCC2)[nH]c1=O | -2 | -2 | 9 | -14 | 14 | 12 | · | ·
CSc1nc(=O)[nH]nc1Sc1ccccc1 | 3 | 33* | 0 | · | 10 | 8 | 48* | 53*
C[C@H](CO)N1C[C@H](C)[C@@H](CN(C)Cc2ccc(C(=O)O)cc2)Oc2c(NS(=O)(=O)c3cccs3)cccc2C1=O | 17 | 3 | 4 | -2 | 4 | -25 | · | ·
CC1=NN(S(=O)(=O)c2ccc(Cl)cc2Cl)C(=O)c2ccccc2O1 | -4 | -7 | 13 | 3 | 1 | 7 | · | ·
CN(C)/N=C/C=C1\CCC/C(=C\c2ccc(F)c(F)c2)C1=O | -2 | 53* | -98 | 1 | -12 | 41 | 71* | 73*
COc1cc(CCc2ccccc2)c(C(=O)O)c(O)c1CC=C(C)C | 7 | -13 | -6 | -1 | 45 | 14 | · | ·
COc1ccc(-c2cc(=O)oc3cc4occ(C)c4cc23)cc1 | -3 | -9 | -24 | 1 | 16 | 4 | · | ·
CC1=C(C(N)=O)C(c2ccc(Cl)c(Cl)c2)n2ncnc2N1 (stereo not given) | 7 | 6 | 14 | -1 | 12 | -3 | · | ·
O=C(/C=C/c1ccc(OCc2ccccc2)c(OCc2ccccc2)c1)c1cccnc1 | -6 | 26* | 26 | 24 | -10 | 37 | 87* | 78*
O=C(CCN1C(=O)C2CCCCC2C1=O)Nc1ccc(F)c(F)c1F (stereo not given) | 1 | -12 | 18 | 8 | 6 | 16 | · | ·
SMILES | KKLEB tox | ABHD5 PLIN5 PPI | HIF-2a block | MITF TRPM1 inh | CF NFkB block | Peg3 promoter | ABHD5 PLIN5 conf | HNF4 counter
O=C(COc1cccc2cccnc12)Nc1nccs1 | 3 | 0 | -206 | -34 | -17 | -206 | · | ·
O=C(CC(c1ccccc1)c1ccco1)Nc1nccs1 (stereo not given) | 7 | 6 | -32 | 11 | -8 | -22 | · | ·
CC(=O)Nc1cccc(-c2ccnc3c2CC(C)(C(=O)Nc2ccccc2)O3)c1 (stereo not given) | 10 | 6 | 19 | · | -39 | 29 | · | ·
COc1cc(C(C2C(=O)CC(C)(C)CC2=O)C2C(=O)CC(C)(C)CC2=O)ccc1OC(C)=O | 2 | 25* | 16 | -6 | 10 | 9 | 37* | 33*
Cc1ccc2nc(N(CCCN(C)C)C(=O)COc3ccc(Cl)cc3)sc2c1 | -2 | 26* | -13 | 26 | 3 | -45 | 16 | 0
CCC(=O)OCOc1ccc(/C=C2/CCC(CN(C)C)C2=O)cc1 (stereo not given) | -2 | 51* | 93* | 67* | -4 | 100* | 95* | 109*
Cc1c(CNCCc2ccccc2Cl)c(C(=O)O)c(C)n1-c1ccccc1 | 6 | -7 | 8 | -1 | -10 | 12 | · | ·
O=C(/C=C/c1ccccc1Cl)c1cccnc1 | 7 | 71* | 17 | -3 | -2 | 16 | 100* | 102*
CC(NC(=O)/C(C#N)=C/c1ccc(C(=O)O)cc1)c1ccccc1 (stereo not given) | 0 | 24* | 8 | -6 | -2 | -8 | 47* | 30*
COc1ccc(OC)c(C(=O)/C=C/c2cccnc2)c1 | -14 | 39* | 39 | 2 | 23 | 75* | 61* | 63*
CCn1c(=O)c([N+](=O)[O-])c(NCCN(C)C)c2ccccc21 | -6 | 4 | 13 | -4 | -4 | -5 | · | ·
COc1cccc(/C=C(/C(=O)OCC(N)=O)c2ccccc2)c1 | 6 | 2 | 17 | -2 | 4 | 5 | · | ·
O=C1OC(/C(=C\Nc2ccc(F)cc2F)[N+](=O)[O-])c2ccccc21 (stereo not given) | -9 | 54* | -4 | 0 | 10 | 18 | 25* | 61*
O=C(Cc1ccc(Cl)cc1)Nc1cccc(C(=O)Nc2ccccc2C(=O)O)c1 | 6 | -8 | 4 | 11 | 8 | 12 | · | ·
N#CC(NC(=O)OCc1ccccc1)c1ccccc1 (stereo not given) | 15 | 1 | 1 | -8 | 2 | -3 | · | ·
Cc1ccc2nc(/C(C#N)=C\c3ccc(N4CCOCC4)o3)[nH]c2c1 | 13 | 24* | -239 | -78 | -48 | -159 | 31* | 44*
